“And” between values parts separate entries of the source, which are not always exact repeats. Identical values can stand only once.
Biological target: C-X-C chemokine receptor type 6 (Homo sapiens) (UniProt O00574)
Test: apelin receptor (APJ) antagonists, SAR follow-up, counter-screen for CXCR6 antagonist project, cell-based, beta-arrestin, DiscoveRx, panel, CHO-K1 (AID 651598)
Details: CHO-K1 PathHunter beta-arrestin luminescence, antagonist mode; run 4, at 80 µM (top of the series)

Chain of C-X-C chemokine receptor type 6 (Homo sapiens) (O00574 whole entry, looked up): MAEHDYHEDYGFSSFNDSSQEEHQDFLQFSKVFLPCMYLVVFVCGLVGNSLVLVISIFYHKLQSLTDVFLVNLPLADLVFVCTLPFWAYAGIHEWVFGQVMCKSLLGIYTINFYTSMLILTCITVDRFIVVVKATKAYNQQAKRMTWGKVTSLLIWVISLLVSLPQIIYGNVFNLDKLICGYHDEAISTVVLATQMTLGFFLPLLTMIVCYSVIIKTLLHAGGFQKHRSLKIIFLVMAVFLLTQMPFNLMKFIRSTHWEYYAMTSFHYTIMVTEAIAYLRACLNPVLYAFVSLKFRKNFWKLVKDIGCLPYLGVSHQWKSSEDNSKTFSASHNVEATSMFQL

SMILES	inhibition
COc1cc(C(=O)NC2CC3CCCC(C2)N3CC(=O)Nc2ccccc2)cc(OC)c1OC (stereo not drawn)	88.8% and 51.2% and 29%
COc1cc(C(=O)NC2CC3CCC(C2)N3CC(=O)Nc2ccccc2)cc(OC)c1OC (stereo not drawn)	45.8% and 2.45%
COc1cc(C(=O)NC2CCN(CC(=O)Nc3ccccc3)CC2)cc(OC)c1OC	29.6%
